The inhibition is the change of the read-out against control, counted positive when it falls.

Consider 23 molecules from PubChem BioAssay AID1259399 (Fisher Drug Discovery Resource Center, 2018).

About 240 (0.15%) of roughly 160,000 compounds were called active. The list comes from a sample in which actives are over-represented; it also holds similar structures and randomly drawn compounds. Unmarked numbers belong to inactive results. Rule as the data show it: active = inhibition above about 40%; inactive = the rest.

Sequence of Cyclic GMP-AMP synthase (Mus musculus) (Q8C6L5 whole entry, looked up): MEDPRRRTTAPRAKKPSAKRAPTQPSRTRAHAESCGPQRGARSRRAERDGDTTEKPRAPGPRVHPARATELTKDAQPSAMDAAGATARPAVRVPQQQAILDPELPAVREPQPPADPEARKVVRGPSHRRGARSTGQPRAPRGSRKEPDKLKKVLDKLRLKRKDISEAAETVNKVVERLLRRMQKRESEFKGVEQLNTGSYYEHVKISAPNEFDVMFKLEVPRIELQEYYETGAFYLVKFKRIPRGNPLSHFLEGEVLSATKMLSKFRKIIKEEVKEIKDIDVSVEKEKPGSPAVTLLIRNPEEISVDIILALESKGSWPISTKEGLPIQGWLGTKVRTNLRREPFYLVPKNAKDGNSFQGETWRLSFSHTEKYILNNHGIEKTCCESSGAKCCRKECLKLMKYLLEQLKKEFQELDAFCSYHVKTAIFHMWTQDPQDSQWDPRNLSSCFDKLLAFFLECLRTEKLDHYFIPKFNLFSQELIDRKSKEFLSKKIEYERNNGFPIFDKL

The experiment has as its target Cyclic GMP-AMP synthase (Mus musculus) (UniProt Q8C6L5). In words: inhibition of Mus musculus cGAS, primary biochemical chemiluminescence screen (AID 1259399).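 Also: 0% = negative control wells and 100% = reference inhibitor with no enzyme activity.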 The settings on record: recombinant cGAS, Kinase-Glo ATP depletion luminescence; at 12.5 µM; active compounds read high. A general note: Kinase-Glo measures the ATP left after a reaction by luminescence.
On to `Cc1ccc(C)c(NC(=O)Cn2nc3c(=O)n(-c4ccc(Br)cc4)ccn3c2=O)c1`, for which the inhibition was -5.88%.

Turning to `CCc1ccc(-c2nn(-c3ccccc3)cc2C=NO)cc1`, the inhibition is -6.62%.

With `CCOc1c(Br)cc(Br)cc1CNCC(=O)N1CCCC1`, the inhibition is -7%.

On to `O=C(c1ccccc1)N1CCN2C[C@@H](c3ccccc3)[C@H](CO)[C@H]2C1`, for which the inhibition is -4.18%.

As to `COc1cc([N+](=O)[O-])cc2sc(NC(=O)C(C)C)nc12`, the inhibition is -2.21%.

In the case of `CCc1nc2c(OCCOc3ccc(F)cc3)cccn2c1N(C)C(C)=O`, the inhibition is -2.77%.

`CCc1cc2c(=O)c(-c3ccc4c(c3)OCO4)c(C)oc2cc1OC1OC(CO)C(O)C(O)C1O` (stereo not drawn): the inhibition is -6.86%.

Take `COc1ccc(N2C(=O)c3cccc4cccc(c34)C2=O)cc1OC`: the inhibition was -7.45%.

Take `COc1ccc(C(C)=O)cc1COc1ccc(C#N)cc1`: the inhibition is -12.7%.

On to `O=c1cc(-c2ccc(F)cc2)ncn1Cc1cccc2ccccc12`, for which the inhibition is 5.38%.

For the molecule `COc1ccc(S(=O)(=O)N(CC(=O)N2CCc3sccc3C2c2ccccc2C)C(C)C)cc1` (stereo not drawn), the inhibition was -2.82%.

Take `COc1cccc(CNC(=O)Cn2c3ccc(F)cc3c3ncn(Cc4ccccc4)c(=O)c32)c1`: the inhibition is -6.62%.

Regarding `Cc1nc(N2CCOCC2)ncc1-c1cc(=O)[nH]c(N2CCc3ccccc3C2)n1`, the inhibition is -6.34%.

Consider `O=C(O)CN1C(=O)/C(=C\c2cccc(Cl)c2Cl)SC1=S`, for which the inhibition is 6.94%.

In the case of `O=C(NC1CCN(c2ccccc2C(=O)NCc2ccc3c(c2)OCO3)CC1)c1ccccc1Cl`, the inhibition is -4.1%.

As to `CCc1nc2ccc(C(=O)N(C)Cc3ccccc3)cn2c1N(C)C(=O)c1cccc(OC)c1`, the inhibition was -0.76%.

With `CCOc1ccc(S(=O)(=O)Nc2ccc3oc(-c4ccccc4)cc3c2)cc1`, the inhibition is -4.93%.

For `CC12OC3(CCCCC3)C(C)(OC13CCCCC3)O2`, the inhibition is -2%.

With `O=C(N1CCC(n2cnc3ccccc32)CC1)C1(c2ccccc2)CC1`, the inhibition is -5.7%.

In the case of `O=C1c2ccccc2C(=O)c2cc(Sc3ccccc3)ccc21`, the inhibition is -6.93%.

For `CC(=O)Nc1ccc(Nc2cc(N3CCCCC3)c3nonc3c2[N+](=O)[O-])cc1`, the inhibition was -7.72%.

Regarding `Cc1oc(-c2ccc(C(F)(F)F)cc2)nc1CN(C)CC1COc2ccccc2O1` (stereo not drawn), the inhibition is -4.73%.

In the case of `COc1ccc(C(=O)N(Cc2ccc(F)cc2)Cc2cc(NC(=O)c3ccco3)ccc2N(C)C)cc1`, the inhibition was -0.342%.
